An excerpt weighted towards active compounds, which were near 1.2% of everything screened.
PfHsp40 yeast: rescue of PfHsp40-mediated yeast toxicity. S. cerevisiae expressing PfHsp40, growth rescue, ATP luminescence. growth rescue, % at 12.5 µM. 340,000 compounds, 0.68% hits. AID 504582; in the data active means growth rescue above about 28%, passing the limit was not always enough;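 further: yeast W303a lacking pdr1 and pdr3 grown in galactose medium; growth measured after three days at 30 °C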
ugtP null kill: growth inhibition of S. aureus ugtP deletion strain | S. aureus RN4220 ugtP deletion, OD600 growth, 16 h | growth inhibition, % (no concentration beside the values) | 330,000 compounds, 0.54% hits | AID 1259309; in the data active means growth inhibition above about 68%;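 further: plate controls were untreated wells for no effect and antibiotic for full effect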
RN4220 kill: kills Staphylococcus aureus RN4220; S. aureus RN4220 growth, OD600, 16 h; inhibition, % (no concentration beside the values); 330,000 compounds, 0.33% hits; AID 1259311; in the data active means inhibition above about 85%;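 further: plate controls were untreated cells for no effect and reference antibiotic for full effect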
PrP UTR inh: suppresses PrP 5' UTR mRNA reporter expression. cell-based PrP 5' UTR mRNA reporter, plate reader. inhibition, % (no concentration beside the values). 340,000 compounds, 0.35% hits. AID 488862; in the data active means inhibition above about 52%; further: 0 = median of the neutral control wells
TcdB GH inh: blocks C. difficile toxin B glycohydrolase activity. TcdB glycohydrolase enzymatic assay, plate reader. inhibition, % at 9.99 µM. P18177. AID 652162. 350,000 compounds, 0.24% hits; in the data active means inhibition above about 10%
Target sequence (P18177 whole entry, looked up): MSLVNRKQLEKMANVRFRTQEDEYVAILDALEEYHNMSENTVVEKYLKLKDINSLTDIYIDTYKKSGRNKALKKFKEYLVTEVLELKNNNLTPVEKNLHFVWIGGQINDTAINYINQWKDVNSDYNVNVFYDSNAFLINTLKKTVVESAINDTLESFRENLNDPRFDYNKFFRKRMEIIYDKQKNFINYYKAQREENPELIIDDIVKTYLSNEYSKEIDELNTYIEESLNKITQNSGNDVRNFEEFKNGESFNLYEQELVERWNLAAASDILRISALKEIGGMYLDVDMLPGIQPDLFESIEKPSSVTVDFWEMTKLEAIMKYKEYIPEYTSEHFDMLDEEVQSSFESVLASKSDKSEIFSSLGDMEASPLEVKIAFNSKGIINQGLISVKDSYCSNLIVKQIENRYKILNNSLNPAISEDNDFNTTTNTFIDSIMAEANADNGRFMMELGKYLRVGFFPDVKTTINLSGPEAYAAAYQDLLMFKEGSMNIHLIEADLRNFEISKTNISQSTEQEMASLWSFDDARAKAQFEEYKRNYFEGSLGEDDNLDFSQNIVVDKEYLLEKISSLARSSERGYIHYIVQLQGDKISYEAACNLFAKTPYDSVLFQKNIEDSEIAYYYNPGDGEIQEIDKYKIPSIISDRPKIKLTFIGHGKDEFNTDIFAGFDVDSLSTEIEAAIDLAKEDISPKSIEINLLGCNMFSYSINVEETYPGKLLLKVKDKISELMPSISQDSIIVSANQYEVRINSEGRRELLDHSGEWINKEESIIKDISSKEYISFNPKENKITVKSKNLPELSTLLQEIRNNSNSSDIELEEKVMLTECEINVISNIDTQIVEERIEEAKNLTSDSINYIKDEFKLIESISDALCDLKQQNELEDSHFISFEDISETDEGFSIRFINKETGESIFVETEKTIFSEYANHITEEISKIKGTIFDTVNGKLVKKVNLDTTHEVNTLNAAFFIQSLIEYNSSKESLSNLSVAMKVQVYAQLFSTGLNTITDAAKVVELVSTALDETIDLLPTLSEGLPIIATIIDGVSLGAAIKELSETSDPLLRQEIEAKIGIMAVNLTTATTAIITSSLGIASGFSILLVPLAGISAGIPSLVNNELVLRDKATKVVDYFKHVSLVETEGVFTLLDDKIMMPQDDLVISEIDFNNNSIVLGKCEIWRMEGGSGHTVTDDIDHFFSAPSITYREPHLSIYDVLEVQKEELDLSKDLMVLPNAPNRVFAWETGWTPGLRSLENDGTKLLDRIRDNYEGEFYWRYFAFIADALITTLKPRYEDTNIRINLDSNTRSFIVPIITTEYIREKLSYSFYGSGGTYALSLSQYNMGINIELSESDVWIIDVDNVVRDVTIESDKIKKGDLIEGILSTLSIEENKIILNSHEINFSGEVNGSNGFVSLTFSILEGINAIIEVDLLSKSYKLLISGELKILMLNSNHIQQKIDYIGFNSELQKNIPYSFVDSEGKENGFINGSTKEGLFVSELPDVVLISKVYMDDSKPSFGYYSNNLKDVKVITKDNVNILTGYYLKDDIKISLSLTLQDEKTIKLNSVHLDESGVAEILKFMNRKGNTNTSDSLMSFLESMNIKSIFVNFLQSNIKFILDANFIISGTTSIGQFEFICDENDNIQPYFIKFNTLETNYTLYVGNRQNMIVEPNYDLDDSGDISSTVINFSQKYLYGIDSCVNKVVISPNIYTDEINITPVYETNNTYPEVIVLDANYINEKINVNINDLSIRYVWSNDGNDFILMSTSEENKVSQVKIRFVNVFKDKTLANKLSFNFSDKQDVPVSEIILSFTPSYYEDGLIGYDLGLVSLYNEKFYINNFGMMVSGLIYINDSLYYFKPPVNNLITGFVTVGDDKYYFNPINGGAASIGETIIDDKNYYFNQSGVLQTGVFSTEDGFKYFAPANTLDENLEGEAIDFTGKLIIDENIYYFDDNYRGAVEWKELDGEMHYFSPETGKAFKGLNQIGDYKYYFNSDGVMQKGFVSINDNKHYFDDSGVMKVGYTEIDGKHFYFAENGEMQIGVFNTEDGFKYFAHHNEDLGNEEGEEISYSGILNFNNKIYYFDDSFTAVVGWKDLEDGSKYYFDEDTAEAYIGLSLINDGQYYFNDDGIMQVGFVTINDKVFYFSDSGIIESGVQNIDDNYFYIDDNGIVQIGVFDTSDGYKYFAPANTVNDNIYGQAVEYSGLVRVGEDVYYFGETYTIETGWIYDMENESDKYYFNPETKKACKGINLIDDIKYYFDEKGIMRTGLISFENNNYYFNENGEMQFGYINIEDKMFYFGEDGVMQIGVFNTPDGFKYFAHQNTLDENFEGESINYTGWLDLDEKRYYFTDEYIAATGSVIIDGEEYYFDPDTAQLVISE
PrP UTR cherry: prion 5' UTR mRNA inhibition, cherry-pick retest; inhibition, % at 2.5 µM; 1,100 compounds, 48% hits; cell-based prion protein 5' UTR reporter, plate reader; shares compounds with PrP UTR inh; in the data active means inhibition above about 54%
Active calls of the source: *; ? = inconclusive; · = no result given.

SMILES | PfHsp40 yeast | ugtP null kill | RN4220 kill | PrP UTR inh | TcdB GH inh | PrP UTR cherry
O=C(NN=C/C=C/c1ccc2c(c1)OCO2)c1cccnc1 | · | 10 | 2 | · | · | ·
CC1CN(C(=O)CCC(=O)NCc2ccc(Cl)cc2)c2ccccc2S1 (stereo not drawn) | 1 | 8 | 9 | 63* | 0 | -13
CC1=CC2OC3CC4OC(=O)C=CC=CC(=O)OCCC(C)C(O)C(=O)OCC2(CC1O)C4(C)C31CO1 (stereo not drawn) | · | · | · | 94* | · | 97*
CCC1SC(CC)C(=O)N(CC(=O)NCc2ccc(F)cc2)C1=O (stereo not drawn) | -1 | 4 | -7 | 78* | 0 | -19
O=C(Nc1cccc(Cl)c1)N[C@@H]1CC[C@H](CCNC(=O)C2CC2)O[C@H]1CO | · | · | · | · | 1 | ·
CCOC(=O)COc1cccc2c(=O)n(CC(=O)NCc3ccc(F)cc3)ccc12 | 0 | -3 | -1 | 60* | 1 | 84*
NC1=NC[C@H](Cc2ccc(O)cc2)N1CCC12CC3CC(CC(C3)C1)C2 | -1 | · | · | -25 | 2 | ·
Cc1cc(C2=NNC(=NC3CC3)SC2)c(C)n1-c1ccccc1 | 0 | 2 | 0 | 94* | 0 | 94*
CCC(=O)Oc1ccc(C(CC)C(CC)c2ccc(OC(=O)CC)cc2)cc1 (stereo not drawn) | -1 | · | · | 58* | 0 | -13
Cc1ccc2nc(SC(C)C(=O)N3CCCCC3)[nH]c2c1 (stereo not drawn) | -1 | 3 | 1 | 66* | 1 | 5
CO[C@H]1CN(C)C(=O)c2cc(NS(=O)(=O)c3ccccc3C)ccc2OC[C@@H](C)N(C)C[C@H]1C | · | · | · | · | -1 | ·
CN=c1scc(-c2cccs2)n1/N=C/c1ccccc1O | -2 | · | · | 94* | 1 | 90*
CC(=O)N1[C@@H]2Cn3c(ccc(/C=C/c4ccccc4)c3=O)[C@H]1[C@@H](C(=O)NCC1CC1)[C@@H]2CO | · | · | · | · | 1 | ·
CC(=NNc1nccnc1Cl)c1ccc([N+](=O)[O-])cc1 | · | 7 | 5 | · | · | ·
C/C(=N\Nc1nc(N2CCCCC2)nc(N2CCOCC2)n1)c1ccccc1O | 3 | · | · | 81* | 1 | 11
Nc1nc2n(n1)C(=O)CC(c1ccccc1[N+](=O)[O-])N2 (stereo not drawn) | -1 | 8 | 4 | 78* | 0 | 2
Cc1ccc2nc(NC(=O)c3ccco3)sc2c1 | 3 | -7 | -1 | 59* | · | 38
O=C(CN1C(=O)c2ccccc2S1(=O)=O)c1ccc2c(c1)OCCO2 | 0 | 7 | -2 | 91* | 1 | 93*
Cn1nnnc1N=NC(=NNc1ccccc1)c1ccccc1 | · | -11 | 2 | · | · | ·
O=c1c(O[C@@H]2O[C@H](CO)C(O)C2O)c(-c2ccc(O)c(O)c2)oc2cc(O)cc(O)c12 (stereo partly drawn) | 1 | · | · | 6 | · | ·
O=C(c1cnn2ccccc12)N1CCCc2ccccc21 | 0 | 13 | 5 | 60* | 3 | 32
CCC(=O)N(C)C[C@@H]1Oc2cc(C#CC(C)(C)O)ccc2S(=O)(=O)N([C@@H](C)CO)C[C@H]1C | · | · | · | · | 0 | ·
CCOC(=O)c1c(-c2ccccc2)nc2cc(C)ccn12 | 2 | -1 | 13 | -46 | · | ·
CN(C)c1ccc(/C=C/c2cc[n+](C)c3ccccc23)cc1 | ? | · | · | 10 | 0 | ·
CO[C@@H]1CC[C@@H]2CCOc3ccc(C#N)cc3C(=O)N(C)CCCC(=O)N(C)C[C@@H]1O2 | · | · | · | · | -2 | ·
SMILES | PfHsp40 yeast | ugtP null kill | RN4220 kill | PrP UTR inh | TcdB GH inh | PrP UTR cherry
COc1ccc(S(=O)(=O)N2c3cc(Cl)ccc3Oc3nc4ccccc4nc32)cc1 | 0 | -5 | -3 | 71* | · | 88*
O=C(Nc1ccccn1)c1cc2ccccc2o1 | 0 | -3 | 3 | 59* | · | 57*
Fc1ccc(C[n+]2c(-c3ccccc3)cc(-c3ccccc3)cc2-c2ccccc2)cc1 | · | · | · | · | 2 | ·
O=C1NCCCC1C(=O)N/N=C/c1cc([N+](=O)[O-])ccc1O (stereo not drawn) | 1 | · | · | -16 | -8 | ·
O=C(NCc1ccc2c(c1)OCO2)c1ccc(Br)cc1 | ? | 3 | 0 | -2 | 0 | ·
COc1ccc(C2=Nn3c(nnc3-c3ccccc3OC)SC2)cc1OC1CCOC1 (stereo not drawn) | 0 | -17 | -1 | 81* | 1 | 83*
C[C@H](CO)N1C[C@H](C)[C@@H](CN(C)Cc2ccc(Cl)c(Cl)c2)Oc2ccc(NS(=O)(=O)c3cn(C)cn3)cc2CC1=O | · | · | · | · | 2 | ·
O=C(O)C1=NN(c2ccccc2)C(=O)C1 | 7 | -4 | -5 | -31 | 1 | ·
CN1C2CCC1C(C(=O)O)C(OC(=O)c1ccccc1)C2 (stereo not drawn) | 0 | -5 | 1 | 1 | 0 | ·
CCCn1c(=O)c(C(=O)NNS(=O)(=O)c2ccc(Cl)cc2)c(O)c2ccccc21 | 1 | 100* | 99* | -24 | · | ·
Nc1nc(N)c2cc(Sc3ccc(Cl)cc3)ccc2n1 | · | · | · | · | 1 | ·
COc1ccc(OCc2cccc(C(=O)O)c2)cc1 | 1 | -4 | -10 | 93* | · | 94*
Cc1ccccc1OCC(=O)Nc1cccc(C(=O)O)c1 | 0 | 1 | 5 | 76* | -1 | 77*
Cc1cc(NC2=CC(=O)C(=O)c3ccccc32)no1 | 4 | · | · | 77* | -2 | -2
CCCCCCCCC[n+]1cccc2c3ccccc3ccc21 | 1 | 100* | 100* | 1 | · | ·
COc1ccc(C=NNc2nccnc2Cl)cc1 | · | 13 | 0 | · | · | ·
CCCNC(=O)N1C[C@H](C)[C@H](OC)CN(C)C(=O)c2ccc(NS(C)(=O)=O)cc2OC[C@@H]1C | · | · | · | · | -2 | ·
CC(C)NC(=O)N(C)C[C@H]1OCCCC[C@H](C)Oc2ccc(NS(=O)(=O)c3ccc(Cl)cc3)cc2C(=O)N([C@H](C)CO)C[C@H]1C | · | · | · | · | 0 | ·
O=C(c1ccco1)N1C2C=CC(C2)C1(C(F)(F)F)C(F)(F)F (stereo not drawn) | 0 | 13 | 4 | -20 | · | ·
Cc1cc(-c2ccccc2)n(-c2cc(N/N=C/c3ccccc3O)ncn2)n1 | 582* | · | · | 76* | 1 | 90*
COc1ccc(CN(C)C[C@H]2Oc3c(NC(=O)C4CCOCC4)cccc3C(=O)N([C@@H](C)CO)C[C@@H]2C)cc1 | · | · | · | · | -2 | ·
COc1ccccc1C(=O)N1CCCC1(C#N)c1ccccc1 (stereo not drawn) | -1 | 7 | 5 | 83* | · | -10
COc1ccc(CNC(=O)Cn2ncn3c(cc4ccccc43)c2=O)cc1 | -1 | 16 | 5 | -14 | 0 | ·
NC(=O)C1CC2(CC(c3cccc(NC(=O)CC(c4ccccc4)c4ccccc4)c3)=NO2)CN1C(=O)c1ccc(Cl)cc1 (stereo not drawn) | · | 11 | -9 | · | · | ·
S=C(NCCc1ccccc1)Nc1ccccc1Cl | 0 | 1 | 4 | -53 | · | ·
COc1ccc(CCn2c(C3CCCCC3)nc3c(c(=O)c4ccccc4n3C)c2=O)cc1 | · | -4 | -3 | · | 0 | ·
COc1ccc(C(=O)NCCCNC(=O)c2cc3ccccc3[nH]2)cc1OC | 1 | -8 | 3 | 78* | 0 | -8

High-throughput results deposited in PubChem by several laboratories.
